Results reported in PubChem BioAssay AID1159580 (chemical genetic matrix, 2015).
Several values for one entry are separate records, joined by “and”; a condition that tells them apart may be missing. Equal values may be shown once. The whole screen tested about 5,500 compounds, of which about 2,000 (36%) were called active. About 18% were inconclusive and are not listed. Rule as the data show it: active = normalized growth mostly below about 0.91 (no sharp cut-off); inconclusive = no clear call, values can overlap the other calls; inactive = mostly above about 0.92. The list shows a part of the results.

Experiment: chemical genetic growth profiling, strain panel (AID 1159580);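 also: tested at 20 µM; growth read once vehicle control cultures reached saturation at 30 °C; 1 = growth at the plate median or of vehicle wells; lower values mean less growth of the strain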
Settings: S. cerevisiae deletion strains, growth OD

Measured: normalized growth

NCCCS(=O)(=O)O
inactive: locus YAL013W, strain DEP1, active compounds read low 0.978 and 1.01 | locus YAL021C, strain ccr4, active compounds read low 1 | locus YAL026C, strain drs2, active compounds read low 1.04 | locus YAL030W, strain snc1, active compounds read low 1.02 | locus YAL040C, strain CLN3, active compounds read low 1.01 | locus YBL061C, strain skt5, active compounds read low 1.02 | locus YBR009C, strain hhf1, active compounds read low 1.02 | locus YBR021W, strain FUR4, active compounds read low 1 | locus YBR023C, strain chs3, active compounds read low 1.03 | locus YBR171W, strain sec66, active compounds read low 1.02 | locus YBR229C, strain ROT2, active compounds read low 0.955 | locus YBR231C, strain swc5, active compounds read low 1.01 | locus YBR279W, strain paf1, active compounds read low 1.01 | locus YCL011C, strain gbp2, active compounds read low 1.02 | locus YCL016C, strain dcc1, active compounds read low 1.01 | locus YCL029C, strain bik1, active compounds read low 0.991 | locus YCL061C, strain MRC1, active compounds read low 1.02 | locus YCL069W, strain vba3, active compounds read low 1.02 | locus YCR088W, strain abp1, active compounds read low 1.02 | locus YDL005C, strain med2, active compounds read low 1.05 | locus YDL035C, strain GPR1, active compounds read low 0.988 | locus YDL040C, strain nat1, active compounds read low 1.01 | locus YDL074C, strain BRE1, active compounds read low 1.03 | locus YDL101C, strain DUN1, active compounds read low 0.982 | locus YDL134C, strain PPH21, active compounds read low 0.985 | locus YDL185W, strain tfp1, active compounds read low 0.982 | locus YDL192W, strain arf1, active compounds read low 0.984 | locus YDR001C, strain nth1, active compounds read low 1.02 | locus YDR069C, strain doa4, active compounds read low 1.01 | locus YDR101C, strain arx1, active compounds read low 0.999 | locus YDR137W, strain rgp1, active compounds read low 1.03 | locus YDR150W, strain NUM1, active compounds read low 0.964 and 1.02 | locus YDR159W, strain sac3, active compounds read low 1.01 | locus YDR162C, strain NBP2, active compounds read low 0.982 | locus YDR195W, strain ref2 1.02 | locus YDR297W, strain sur2, active compounds read low 1.02 | locus YDR318W, strain mcm21, active compounds read low 1 | locus YDR334W, strain swr1, active compounds read low 1.03 | locus YDR335W, strain msn5, active compounds read low 1.02 | locus YDR388W, active compounds read low 0.997 | locus YDR392W, strain spt3, active compounds read low 0.936 | locus YDR502C, strain sam2, active compounds read low 0.982 | locus YEL003W, strain gim4, active compounds read low 1.02 | locus YEL037C, strain rad23, active compounds read low 1.02 | locus YEL061C, strain CIN8 (second series), active compounds read low 1.03 | locus YEL061C, strain CIN8, active compounds read low 0.981 | locus YER002W, strain NOP16, active compounds read low 1.01 | locus YER015W, strain faa2, active compounds read low 0.994 | locus YER016W, strain bim1, active compounds read low 1.03 | locus YER110C, active compounds read low 0.961 | locus YER111C, strain swi4, active compounds read low 1.03 | locus YER155C, strain BEM2 (second series), active compounds read low 1.02 | locus YER155C, strain BEM2, active compounds read low 0.988 | locus YER167W, strain BCK2, active compounds read low 1 | locus YFR010W, strain ubp6, active compounds read low 1.04 | locus YGL078C, strain dbp3, active compounds read low 0.977 | locus YGL086W, strain mad1, active compounds read low 0.98 | locus YGL167C, strain pmr1, active compounds read low 1.02 | locus YGL173C, strain kem1, active compounds read low 1.03 | locus YGL227W, strain vid30, active compounds read low 1.03 | locus YGL240W, strain doc1, active compounds read low 1 | locus YGL248W, strain PDE1, active compounds read low 0.985 | locus YGL253W, strain hxk2, active compounds read low 1.04 | locus YGR078C, strain PAC10, active compounds read low 1 | locus YGR135W, strain pre9, active compounds read low 0.977 | locus YGR229C, strain SMI1, active compounds read low 1 | locus YGR252W, strain gcn5, active compounds read low 0.908 | locus YHR013C, strain ard1, active compounds read low 1.02 | locus YHR027C, strain rpn1, active compounds read low 1.03 | locus YHR030C, strain SLT2, active compounds read low 0.984 and 1.01 | locus YHR079C, strain IRE1 (second series), active compounds read low 0.989 | locus YHR079C, strain IRE1, active compounds read low 0.996 | locus YHR094C, strain hxt1, active compounds read low 0.999 | locus YHR129C, strain ARP1, active compounds read low 0.989 | locus YHR142W, strain chs7, active compounds read low 1.06 | locus YHR200W, strain rpn10, active compounds read low 0.993 | locus YIL066C, strain RNR3, active compounds read low 0.975 | locus YIL073C, strain SPO22, active compounds read low 0.985 | locus YIL125W, strain kgd1, active compounds read low 0.981 | locus YIR030C, strain dcg1, active compounds read low 0.985 | locus YJL092W, strain hpr5, active compounds read low 1.03 | locus YJL095W, strain BCK1 (second series), active compounds read low 1.02 | locus YJL095W, strain BCK1, active compounds read low 1.03 and 1.01 | locus YJL115W, strain asf1, active compounds read low 1.03 | locus YJL129C, strain trk1, active compounds read low 1.05 | locus YJL134W, strain LCB3, active compounds read low 0.985 | locus YJL154C, strain vps35, active compounds read low 1.02 | locus YJL164C, strain tpk1, active compounds read low 1.01 | locus YJL166W, strain qcr8, active compounds read low 1.02 | locus YJL168C, strain set2, active compounds read low 0.996 | locus YJL187C, strain SWE1 (second series), active compounds read low 0.983 | locus YJR043C, strain POL32, active compounds read low 1.02 | locus YJR066W, strain TOR1, active compounds read low 0.984 | locus YJR075W, strain HOC1, active compounds read low 0.995
